Results filed as inconclusive are left out. The source made the active and inactive calls. Unless noted, the call rests on the fitted dose curve; in most records, active means well fitted curve in the direction sought with a large enough effect in the repeat runs; inconclusive means weak or mixed curves; inactive means no such curve, though single readings can be large; an effect the other way counts as inactive or inconclusive.
Tests used:
[1] = target: Cytochrome P450 2D6 (Homo sapiens) (UniProt P10635); assay: Cytochrome P450 family 2 subfamily D member 6 (CYP2D6) small molecule antagonists: luciferase biochemical (cell-free) qHTS assay (AID 1645840); further: nearly all actives have a fitted effect of over 55% in size; on activity change, negative = inhibition: on the % scale 0 is the no-effect control and ±100 the full control effect
Chain of Cytochrome P450 2D6 (Homo sapiens) (P10635 whole entry, looked up): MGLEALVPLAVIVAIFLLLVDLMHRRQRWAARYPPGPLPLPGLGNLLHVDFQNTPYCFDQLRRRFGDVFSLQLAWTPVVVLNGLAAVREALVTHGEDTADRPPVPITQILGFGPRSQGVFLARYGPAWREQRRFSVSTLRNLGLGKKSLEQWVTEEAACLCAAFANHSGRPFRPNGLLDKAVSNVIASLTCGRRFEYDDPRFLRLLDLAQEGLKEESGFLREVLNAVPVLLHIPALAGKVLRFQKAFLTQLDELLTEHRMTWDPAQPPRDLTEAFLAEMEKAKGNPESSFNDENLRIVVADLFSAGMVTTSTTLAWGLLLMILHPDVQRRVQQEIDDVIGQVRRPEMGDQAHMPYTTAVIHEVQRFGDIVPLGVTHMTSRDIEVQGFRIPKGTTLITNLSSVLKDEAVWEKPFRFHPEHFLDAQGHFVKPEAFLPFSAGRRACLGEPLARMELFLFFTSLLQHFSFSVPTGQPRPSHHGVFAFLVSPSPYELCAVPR
Method in brief: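 P450-Glo luminescent screen: recombinant CYP2D6 enzyme–proluciferin substrate mix preincubated with compound 10 min at room temperature, then NADPH regeneration added for 1 h at room temperature. Detection reagent added for 20 min; luciferin light read as relative luminescence units.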

[2] = target: Cytochrome P450 2C9 (Homo sapiens) (UniProt P11712); assay: Cytochrome P450 family 2 subfamily C member 9 (CYP2C9) small molecule antagonists: luciferase biochemical (cell-free) qHTS assay (AID 1645842); further: nearly all actives have a fitted effect of over 55% in size; on activity change, negative = inhibition: on the % scale 0 is the no-effect control and ±100 the full control effect
Chain of Cytochrome P450 2C9 (Homo sapiens) (P11712 whole entry, looked up): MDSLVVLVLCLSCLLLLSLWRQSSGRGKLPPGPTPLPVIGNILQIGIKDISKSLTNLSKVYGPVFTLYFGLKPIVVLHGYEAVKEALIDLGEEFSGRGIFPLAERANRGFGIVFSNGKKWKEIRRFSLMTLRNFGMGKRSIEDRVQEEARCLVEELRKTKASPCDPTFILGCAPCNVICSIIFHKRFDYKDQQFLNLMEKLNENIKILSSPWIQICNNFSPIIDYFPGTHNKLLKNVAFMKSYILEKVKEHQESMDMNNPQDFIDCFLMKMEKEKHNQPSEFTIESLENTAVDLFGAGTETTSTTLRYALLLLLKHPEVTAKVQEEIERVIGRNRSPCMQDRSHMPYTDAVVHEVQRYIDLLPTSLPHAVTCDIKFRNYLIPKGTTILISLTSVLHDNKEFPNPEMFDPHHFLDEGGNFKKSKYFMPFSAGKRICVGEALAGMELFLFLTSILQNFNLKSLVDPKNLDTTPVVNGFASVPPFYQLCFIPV
Method in brief: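 Luminescence, after 20 min with luciferin detection reagent, reflected CYP2C9 turnover during a 1 h NADPH-driven reaction at 37C. Enzyme-substrate mix contained 0.4% bovine serum albumin and was preincubated with compound 10 min at room temperature.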

[3] = Primary qHTS for inhibitors of nuclear receptor binding SET domain protein 2 (NSD2) in an RCH-ACV wild type WT cells (2C) (AID 1645877; active means well fitted curve in the direction sought with a large enough effect; an effect the other way counts as inactive or inconclusive; further: nearly all actives have a fitted effect of over 70% in size)
[4] = target: Catechol O-methyltransferase (Homo sapiens) (UniProt P21964); assay: Confirmatory Screen for Target Class Profiling of Small Molecule Inhibitors of Methyltransferases (AID 1745852; calls by dose curve; on activity change, negative = inhibition: on the % scale 0 is the no-effect control and ±100 the full control effect); conditions: MTase-Glo luminescence, SAH detection, recombinant enzyme; measured here: COMT max response; stronger effect = lower value
Chain of Catechol O-methyltransferase (Homo sapiens) (P21964 whole entry, looked up): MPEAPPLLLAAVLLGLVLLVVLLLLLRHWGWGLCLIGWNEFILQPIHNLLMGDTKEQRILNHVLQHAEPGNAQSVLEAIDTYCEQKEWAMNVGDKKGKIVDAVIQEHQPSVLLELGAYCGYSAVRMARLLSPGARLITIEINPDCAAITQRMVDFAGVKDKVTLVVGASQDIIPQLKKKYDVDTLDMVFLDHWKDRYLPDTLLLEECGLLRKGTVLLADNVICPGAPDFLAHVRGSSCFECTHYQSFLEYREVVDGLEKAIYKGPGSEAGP

[5] = target: Guanidinoacetate N-methyltransferase (Homo sapiens) (UniProt Q14353); assay: as above; conditions: activity change, negative = inhibition: at 57.3 µM (top of the series) unless noted
[6] = target: Nicotinamide N-methyltransferase (Homo sapiens) (UniProt P40261); assay: as above; conditions: MTase-Glo luminescence, SAH detection, recombinant enzyme; measured here: NNMT max response; stronger effect = lower value
Chain of Nicotinamide N-methyltransferase (Homo sapiens) (P40261 whole entry, looked up): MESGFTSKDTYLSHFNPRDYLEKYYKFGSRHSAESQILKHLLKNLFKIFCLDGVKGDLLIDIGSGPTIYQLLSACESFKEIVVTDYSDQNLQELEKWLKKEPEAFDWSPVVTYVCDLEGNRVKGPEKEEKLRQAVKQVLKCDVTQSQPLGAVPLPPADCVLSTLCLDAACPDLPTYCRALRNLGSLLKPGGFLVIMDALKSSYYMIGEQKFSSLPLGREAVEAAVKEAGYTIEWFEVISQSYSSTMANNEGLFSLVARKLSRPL

[7] = target: Phenylethanolamine N-methyltransferase (Homo sapiens) (UniProt P11086); assay: as above; conditions: MTase-Glo luminescence, SAH detection, recombinant enzyme; measured here: PNMT max response; stronger effect = lower value
Chain of Phenylethanolamine N-methyltransferase (Homo sapiens) (P11086 whole entry, looked up, the tested form may be a part): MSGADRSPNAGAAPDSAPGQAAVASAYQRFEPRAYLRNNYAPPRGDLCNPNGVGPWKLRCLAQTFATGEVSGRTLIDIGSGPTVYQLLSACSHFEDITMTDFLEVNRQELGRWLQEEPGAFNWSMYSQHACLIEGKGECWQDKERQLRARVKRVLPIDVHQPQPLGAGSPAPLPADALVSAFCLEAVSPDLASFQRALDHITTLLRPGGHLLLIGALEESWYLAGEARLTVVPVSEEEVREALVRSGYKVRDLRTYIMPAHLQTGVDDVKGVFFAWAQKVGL

[8] = Primary qHTS for inhibitors of nuclear receptor binding SET domain protein 2 (NSD2) in an isogenic RCH-ACV NSD2 p.E1099K mutant (9B) (AID 1645876; active means well fitted curve in the direction sought with a large enough effect; an effect the other way counts as inactive or inconclusive; further: nearly all actives have a fitted effect of over 70% in size)
[9] = NCATS anti-infectives library activity on the primary C. elegans qHTS viability assay (AID 1745855; calls by dose curve)
Method in brief: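 Viability is taken from GFP fluorescence of PE254-GFP-FLuc C. elegans imaged by laser cytometry over 7 days. Ten L1 worms per well grow at 21 °C on TOP10 E. coli capsules with titrated compound; levamisole marks toxicity.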
Potency means the concentration at half of the fitted maximal effect.

O=C(NCCCc1ccccc1)C1CCC(CNS(=O)(=O)c2cccc3nsnc23)CC1 (configuration not stated)
Potency [1]: 10.7 µM (active) | Potency [2]: 9.52 µM (active) | Potency [3]: 11.5 µM (active)

CN(C)[C@@H]1CCc2[nH]c3ccc(NC(=O)c4ccc(F)cc4)cc3c2C1
Potency [1]: inactive | Potency [2]: inactive | activity [4]: 0.841% | activity change, negative = inhibition [5]: 0% | activity [6]: 0.33% | activity [7]: -1.89%

CCCCNc1ncc2c(-c3ccc(S(=O)(=O)N4CCOCC4)cc3)nn(C3CCC(O)CC3)c2n1 (configuration not stated)
Potency [1]: inactive | Potency [2]: 9.52 µM (active) | Potency [3]: 1.03 µM (active)

NC(N)=NC(=O)c1cnn(-c2cccc3ncccc23)c1C1CC1
Potency [1]: inactive | Potency [2]: inactive | activity [4]: -9.86% | activity change, negative = inhibition [5]: -8.74% | activity [6]: -53.6% | activity [7]: -5.56%

O=C(Nc1ccc(C(F)(F)F)cn1)N1CCN(c2ncccc2C(F)(F)F)CC1
Potency [1]: inactive | Potency [2]: 3.01 µM (active) | activity [4]: -1.28% | activity change, negative = inhibition [5]: 0% | activity [6]: -0.919% | activity [7]: -60.8%

CCn1c(-c2nonc2N)nc2c(C#CCO)ncc(OCCCN)c21
Potency [1]: inactive | Potency [2]: inactive | Potency [3]: 5.78 µM (active)

CCCCNc1ncc(C(=O)NCc2ccc(-n3ccnc3)cc2)c(NC2CCC(O)CC2)n1 (configuration not stated)
Potency [1]: 0.674 µM (active) | Potency [2]: 0.849 µM (active) | Potency [8]: 5.78 µM (active) | Potency [3]: 4.59 µM (active) | activity [4]: -11.6% | activity change, negative = inhibition [5]: -6.08% | activity [6]: -47.3% | activity [7]: -34.7%

Cc1cc(N2CCOCC2)ccc1Nc1nc(NC2CCCCC2)c2[nH]cnc2n1
Potency [1]: inactive | Potency [2]: 13.5 µM (active) | Potency [8]: 1.29 µM (active) | Potency [3]: 8.33 µM (active) | activity [4]: -13.2% | activity change, negative = inhibition [5]: -8.72% | activity [6]: -20.9% | activity [7]: -9.51%

CCCN1CCC=C(c2cc(-c3ccc(C)cc3)no2)C1
Potency [1]: 2.68 µM (active) | Potency [2]: inactive | Potency [8]: inactive | Potency [3]: inactive | Potency [9]: 6.48 µM (active)

CCCc1ccc(OCC(=O)N(Cc2nc(-c3cccnc3)no2)C(C)C)cc1
Potency [1]: 19 µM (active) | Potency [2]: 2.13 µM (active) | Potency [9]: inactive

CCC(CC)C(c1ccc(Nc2nc3ccccc3s2)cc1)n1cncn1 (configuration not stated)
Potency [1]: 2.39 µM (active) | Potency [2]: 0.952 µM (active) | Potency [8]: 18.6 µM (active) | Potency [3]: 18.6 µM (active) | activity [4]: -3.56% | activity change, negative = inhibition [5]: -4.47% | activity [6]: -14.5% | activity [7]: -5.31%

CC(F)(F)CN1CCOc2c(nn(-c3ccccc3Cl)c2-c2ccc(Cl)cc2)C1=O
Potency [1]: 13.5 µM (active) | Potency [2]: 13.5 µM (active) | Potency [3]: 18.3 µM (active) | activity [4]: -4.22% | activity change, negative = inhibition [5]: 0.516% | activity [6]: -32.3% | activity [7]: -3.99%

O=C(NCCN1CCC(n2c(=O)[nH]c3ccccc32)CC1)c1ccc2ccccc2c1
Potency [1]: 12 µM (active) | Potency [2]: 7.56 µM (active) | Potency [3]: 16.3 µM (active)

CC(C)c1cc2c(N3CCN(C4=NCC(C)(C)S4)CC3)ncnc2s1
Potency [1]: 3.01 µM (active) | Potency [2]: inactive | activity [4]: -1.24% | activity change, negative = inhibition [5]: 0.38% | activity [6]: -65.8% | activity [7]: -7.2%

C[C@@H]1CCCN1CCc1cc2cc(-c3ccc(C#N)cc3)ccc2o1
Potency [1]: 13.5 µM (active) | Potency [2]: inactive | Potency [3]: 20.5 µM (active)

CN1CCN(C2=Nc3ccccc3Nc3ccc(OS(=O)(=O)C(F)(F)F)cc32)CC1
Potency [1]: 3.38 µM (active) | Potency [2]: 10.7 µM (active) | Potency [3]: 16.3 µM (active)

Cc1c(C(=O)NCc2cccnc2)nn(-c2ccc(Cl)cc2Cl)c1-c1ccc(Cl)cc1
Potency [1]: 0.213 µM (active) | Potency [2]: 5.35 µM (active) | Potency [3]: 20.5 µM (active)

Cc1cc(C)nc(SCC(=O)Nc2ncc(Cc3cccc4ccccc34)s2)n1
Potency [1]: inactive | Potency [2]: 10.7 µM (active) | Potency [3]: inactive

N#C/C(=C1\Nc2ccccc2S1)c1ccnc(NCCc2cccnc2)n1
Potency [1]: 8.49 µM (active) | Potency [2]: 0.239 µM (active) | activity [4]: -23.6% | Potency [5]: 15.2 µM (active) | activity [6]: -43.4% | activity [7]: -21.8%

Nc1ncnc2c1c(-c1ccc(Oc3ccccc3)cc1)nn2[C@@H]1CCCNC1
Potency [1]: 15.1 µM (active) | Potency [2]: inactive | Potency [8]: 1.63 µM (active) | Potency [3]: 2.3 µM (active) | activity [4]: -13.8% | activity change, negative = inhibition [5]: -5.27% | activity [6]: -54% | activity [7]: -19%

Cc1cc2c(N3CCCC3)nc(N3CCCC3)nc2n1C
Potency [1]: 3.01 µM (active) | Potency [2]: 15.1 µM (active) | activity [4]: -23.9% | Potency [5]: 24.1 µM (active) | activity [6]: -27.1% | activity [7]: -17.6%

Cc1cccc(CC(=O)N2CCc3c2ccc(-c2cn(C)c4ncnc(N)c24)c3F)n1
Potency [1]: inactive | Potency [2]: 10.7 µM (active) | Potency [3]: 16.4 µM (active)

Cc1cc(C)c(-n2cc(C)c3c(Cl)nc(C)nc32)c(C)c1
Potency [1]: inactive | Potency [2]: 10.7 µM (active) | Potency [3]: inactive

C=CC(=O)N1CCN(C(=O)CNc2cc(-c3ccccc3Cl)c(Cl)cc2OC)CC1
Potency [1]: 12 µM (active) | Potency [2]: 3.01 µM (active) | Potency [3]: 16.3 µM (active)

CCCc1cc2c(N3CCN(C4=NCC(C)(C)S4)CC3)ncnc2s1
Potency [1]: 0.952 µM (active) | Potency [2]: inactive | activity [4]: -3.43% | activity change, negative = inhibition [5]: 1.29% | activity [6]: -77.1% | activity [7]: -5.27%

From PubChem BioAssay (NCATS)
